Screening results (PubChem)
TRPV1 ag: HTS Assay for Compounds that Act as Agonists of the Vanilloid Receptor 1. Transient receptor potential cation channel subfamily V member 1 (Homo sapiens), Q8NER1. TRPV1-expressing cells, Fluo-8 calcium influx, agonist mode. activation, % at 8.33 µM. 320,000 compounds, 0.19% hits. AID 540275, 2011; in the data active = activation above about 80%; inconclusive = between about 30% and that limit
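Fluo-8 calcium influx in TRPV1-expressing cells, kinetic read (ex 480/em 520 nm). Compound added and read 3 min for agonist activity, followed by capsaicin at EC20 final and 2 min further read for enhancement.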
TRPML1 inh: qHTS for Inhibitors of the Human Mucolipin Transient Receptor Potential 1 (TRPML1). Mucolipin-1 (Homo sapiens), Q9GZU1. TRPML1-inducible cells, Ca2+ dye fluorescence, FDSS; hits give low values; inhibition of EC80 agonist-evoked calcium signal. activity change, negative = inhibition, % (concentration not given with the values). 390,000 compounds, 0.02% hits; in the data active = activity change below about -50%; inconclusive = between about -30% and that limit;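 note: stimulus is agonist 54-4 at its EC80 concentration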
Target sequence (Q9GZU1 whole entry, looked up): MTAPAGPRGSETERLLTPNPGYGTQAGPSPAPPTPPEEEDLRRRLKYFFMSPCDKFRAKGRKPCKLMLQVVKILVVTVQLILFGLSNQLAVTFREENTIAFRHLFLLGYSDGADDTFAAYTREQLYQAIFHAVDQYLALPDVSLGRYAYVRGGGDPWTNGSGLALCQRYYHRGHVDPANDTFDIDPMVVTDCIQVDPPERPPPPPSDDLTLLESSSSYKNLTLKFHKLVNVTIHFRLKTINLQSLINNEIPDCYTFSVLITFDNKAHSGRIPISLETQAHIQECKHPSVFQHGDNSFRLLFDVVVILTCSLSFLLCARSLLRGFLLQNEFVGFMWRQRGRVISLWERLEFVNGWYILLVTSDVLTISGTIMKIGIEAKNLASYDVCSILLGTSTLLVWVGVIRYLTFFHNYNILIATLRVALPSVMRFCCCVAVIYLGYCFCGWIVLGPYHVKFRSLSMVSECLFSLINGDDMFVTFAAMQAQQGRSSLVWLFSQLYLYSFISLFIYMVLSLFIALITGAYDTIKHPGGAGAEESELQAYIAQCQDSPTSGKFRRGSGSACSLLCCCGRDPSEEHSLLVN
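Tet-induced TRPML1-DL cells loaded with Ca8 no-wash calcium dye were read kinetically on FDSS. Compound addition was followed by EC80 agonist 54-4 (4 uM final); inhibition was read over 110 s.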
TRPML1 ag: qHTS for Agonists of the Human Mucolipin Transient Receptor Potential 1 (TRPML1). Mucolipin-1 (Homo sapiens), Q9GZU1. TRPML1-expressing cells, Ca2+ dye fluorescence, FDSS. activation, % (test concentration not listed). 410,000 compounds, 0.12% hits; in the data active = activation above about 50%; inconclusive = mostly about 30% to 49%
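TRPML1-DL cells, Tet-induced overnight (~16 h, 37 degrees C), loaded 45-90 min at room temperature with Ca8 no-wash calcium dye plus quencher. FDSS fluorescence: 10 s baseline, compound pin-transfer, 110 s agonist read, then EC80 54-4 (4uM final) and 110 s antagonist read.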
TRPV1 potentiator: HTS Assay for Compounds that Act as Potentiators of the Vanilloid Receptor 1; AID 540277, 2011; 320,000 compounds, 0.02% hits; potentiation, % at 8.33 µM; TRPV1-expressing cells, Fluo-8 calcium influx, capsaicin EC20 potentiation; Transient receptor potential cation channel subfamily V member 1 (Homo sapiens), Q8NER1; in the data active = potentiation above about 80%; inconclusive = between about 30% and that limit
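TRPV1-expressing cells were cultured overnight at 35.5C and loaded with Fluo-8 calcium dye for 40 to 90 min at room temperature. After a 10 s baseline, compound was added and calcium influx was read kinetically for 3 min (ex 480/em 520 nm).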
Of the large screens only hits and unclear results are named; the others gave an inactive call. In the library only some 0.31% were active in any assay of this set; here they are far more common.

COc1ccc(/C=N/NC(=O)c2ccc3c(c2)OCO3)c(C(=O)O)c1OC	TRPV1 ag 80.1
CCCCCCC[n+]1ccc(/C=C/c2c[nH]c3ccccc23)c2ccccc21	none (no result: TRPV1 ag, TRPML1 inh, TRPV1 potentiator)
CCN1C(=O)/C(=C/c2ccc(N3CCCC3)cc2)NC1=S	TRPV1 ag inconclusive, TRPML1 ag 64
CCOC(=O)[C@H]1[C@H]2COc3ccccc3[C@@H]2N2C(=O)c3ccccc3NC(=O)[C@@]12C	TRPV1 ag inconclusive
CC(=O)Nc1ccc(S(=O)(=O)NCc2ccc3c(c2)CCN3C(C)=O)cc1	none (no result: TRPV1 ag, TRPV1 potentiator)
CC1CCN(CCOc2ccc(C(=O)c3ccccc3)cc2)CC1	TRPV1 potentiator 81
COc1ccc(C(=O)Nc2ccc(C3(C#N)CCCC3)cc2)cc1	TRPV1 ag 89
C=CCN(CC=C)c1ccc(/C=C/c2ccnc3ccccc23)cc1	none (no result: TRPV1 ag, TRPML1 inh, TRPV1 potentiator)
Cc1c(N=c2scc(-c3ccccc3)n2C)c(=O)n(-c2ccccc2)n1C	TRPV1 potentiator 95
O=C(C1=C(O)C(=O)N(c2nccs2)C1c1ccccc1)c1cc2ccccc2o1 (centres undefined)	TRPV1 ag inconclusive, TRPML1 ag 92
Cc1cccc(N2C(=O)c3cccc4c(N(C)CCO)ccc(c34)C2=O)c1	TRPML1 ag 77
CC(C)(C)c1ccc(/C=N/OCC(=O)NCc2ccc(F)cc2)cc1	TRPV1 ag 91.6
CCC(c1nnnn1-c1c(C)cccc1C)N1CCN(C/C=C/c2ccccc2)CC1 (centres undefined)	none (no result: TRPV1 ag, TRPML1 inh, TRPV1 potentiator)
O=C1CC(c2ccccc2)CC(O)=C1C=NCCc1ccccc1 (centres undefined)	TRPV1 potentiator 84.2
CC(=O)NC1CCCc2c1cnn2-c1ccc(C(C)(C)C)cc1 (centres undefined)	TRPV1 ag inconclusive
CCOc1ccc(OCCOCCNCCOC)cc1	TRPML1 ag 60
COc1ccc(N=Cc2c(O)c3ccccc3oc2=O)cc1	TRPV1 ag inconclusive
CCOC(=O)c1ccc(NC(=O)NCc2ccccc2OC)cc1	TRPV1 ag 84
COc1ccc(NC(=O)c2cnc3cc(C)ccn3c2=O)c(OC)c1	none (no result: TRPV1 ag, TRPV1 potentiator)
COc1ccc(S(=O)(=O)N2CC3CCCN3c3ccc(C(F)(F)F)cc32)cc1 (centres undefined)	TRPML1 ag 80.1, TRPV1 potentiator inconclusive
Cc1ccccc1N(CC(=O)NC1CCCC1)C(=O)c1oc(C(C)(C)C)cc1C	TRPML1 ag 70
O=C(NC(=S)NNC(=O)c1cccs1)c1ccccc1	none
O=C(c1cc(-c2ccc(Br)cc2)on1)N1CCOCC1	TRPV1 ag 99.2
CCCOc1ccc(OCCOCCNCc2ccccc2)cc1	none
COc1ccc(C(=O)Nc2cc3c4c(c2)CC(=O)N4CCC3)cc1	TRPML1 inh inconclusive, TRPML1 ag 55
Cc1c(F)cccc1Cn1cnc2c(cnn2C(C)(C)C)c1=O	none (no result: TRPV1 ag, TRPV1 potentiator)
CCCC(=O)N1CCN(c2nc(CC(C)C)c3c(c2C#N)CCC3)CC1	TRPV1 ag 83
CCN(CC)c1ccc2cc(-c3nnc(-c4cccc(Cl)c4)o3)c(=O)oc2c1	TRPML1 ag 61.9 (no result: TRPV1 ag, TRPV1 potentiator)
O=C(c1cc(COc2ccc(F)cc2Cl)on1)N1CCC(c2ccncc2)CC1	TRPV1 ag 85.6
CCOC(=O)c1sc(-c2ccccc2)cc1NC(=O)Nc1ccccc1	TRPV1 ag 87.8
Cc1ccc(S(=O)(=O)N2C[C@H]3C(=O)C[C@@H](c4ccccc4)N(S(=O)(=O)c4ccc(C)cc4)[C@H]3C[C@H]2c2cccc(C)c2)cc1	TRPML1 inh inconclusive, TRPML1 ag 93.1 (no result: TRPV1 ag, TRPV1 potentiator)
COc1ccc(OC)c(-c2oc3ccccc3c(=O)c2O)c1	none
COc1ccc(CC(=O)Nc2cccc3ccccc23)cc1OC	TRPV1 ag 89.0
CC(C)n1cc(C(=O)c2ccccc2O)cc(C#N)c1=O	none
CC(C)c1ccc(N=Cc2c(O)c3ccccc3oc2=O)cc1	TRPV1 ag 82.6 (no result: TRPML1 inh, TRPML1 ag)
Cc1[nH]c2ccccc2c1C(=O)C(=O)NC1CC(=O)N(c2ccccc2)C1 (centres undefined)	none (no result: TRPV1 ag, TRPV1 potentiator)
COc1cc(CNc2ccc3[nH]c(=O)[nH]c3c2)ccc1OCc1c(F)cccc1Cl	TRPV1 ag 90.2
CC(C)(C)n1ncc2c(=O)n(Cc3cccc(C#N)c3)cnc21	none (no result: TRPV1 ag, TRPV1 potentiator)
N/C(=N\OC(=O)c1ccc(Cl)cc1)c1nonc1N	TRPV1 ag 80.6
CC(=O)Oc1ccc2c(c1)Oc1cc(OC(C)=O)ccc1C21OC(=O)c2ccccc21	TRPV1 ag 140, TRPML1 ag 113
CCOC(=O)[C@H]1[C@H]2COc3ccc(OC)cc3[C@@H]2N2C(=O)c3ccc(Cl)cc3NC(=O)[C@@]12C	TRPV1 ag 90.2, TRPV1 potentiator inconclusive
O=C(N/N=C/c1cccnc1)c1ccc2c(c1)OCO2	TRPV1 ag 90.3
Cc1cc(=O)n(-c2ccc(Cl)cc2)c(=O)[nH]1	none
O=C(COC(=O)/C=C/c1ccccc1)Nc1cccnc1Cl	none
O=C(CCNC(=O)c1ccc([N+](=O)[O-])cc1)NCCC1=CCCCC1	none
Cc1nc2c(cnn2-c2ccccc2Cl)c(=O)n1-c1ccc(C(C)C)cc1	TRPML1 ag 94, TRPV1 potentiator inconclusive
O=C1NNC(c2ccccc2)=N/C1=C\c1ccccc1Cl	TRPV1 ag 94.0
COc1cc(Cl)c(C)cc1NC(=O)Cc1cccs1	TRPV1 potentiator inconclusive
CC(C)(C)c1ccc(C(=O)C[n+]2ccc(Cl)c3ccc(Cl)cc32)cc1	none (no result: TRPV1 ag, TRPML1 inh, TRPV1 potentiator)
Cc1cccc(N2C(=O)c3cccc4c(N)ccc(c34)C2=O)c1	TRPV1 ag 148, TRPML1 ag 104
Cc1ccc(S(=O)(=O)N2C[C@H]3C(=O)C[C@@H](c4ccccc4)N(S(=O)(=O)c4ccc(C)cc4)[C@H]3C[C@H]2c2cccc3ccccc23)cc1	TRPML1 ag 56.5 (no result: TRPV1 ag, TRPV1 potentiator)
O=C(Nc1ccc(F)cc1)c1oc2ccccc2c1NC(=O)C1CC1	TRPV1 ag 81.5
CC(C)Oc1ccc(NC(=O)c2ccncc2)cc1	TRPV1 ag 86
CC(C)Cc1nc(N2CCN(C(=O)c3ccco3)CC2)c(C#N)c2c1CCCC2	TRPV1 ag inconclusive
Cc1ccc(S(=O)(=O)N2C[C@H]3C(=O)C[C@@H](c4ccccc4)N(S(=O)(=O)c4cccc(C)c4)[C@H]3C[C@H]2c2ccccc2)cc1	none (no result: TRPV1 ag, TRPV1 potentiator)
NC(=O)c1nsc(C(=O)N(CC(=O)NC2CCCCC2)Cc2ccc3c(c2)OCO3)c1N	none (no result: TRPV1 ag, TRPML1 inh, TRPV1 potentiator)
COc1ccc(CC(=O)Nc2cccc3ncccc23)cc1OC	none
CSCCC(c1nnnn1-c1c(C)cccc1C)N1CCN(C/C=C/c2ccccc2)CC1 (centres undefined)	TRPML1 ag 68.6 (no result: TRPV1 ag, TRPML1 inh, TRPV1 potentiator)
O=C(N/N=C/c1ccc2c(c1)OCO2)c1ccc2c(c1)OCO2	TRPV1 ag inconclusive
Cc1cc(/C=C2/C(=O)N(C)C(=S)N2C)ccc1N1CCCC1	TRPML1 ag inconclusive
O=C(COC(=O)C12CC3CC(CC(Cl)(C3)C1)C2)Nc1ccc2[nH]c(=O)[nH]c2c1	TRPV1 ag inconclusive
CC(C)(C)c1ccc(C(=O)NC(=S)NNC(=O)c2cccs2)cc1	TRPV1 ag inconclusive, TRPML1 ag 74.0
COc1ccc(CNC(=O)c2ccc(NC(=O)N3CCSc4ccccc43)cc2)cc1	none (no result: TRPV1 ag, TRPV1 potentiator)
COc1ccc(CC(=O)NCc2ccc(-n3cccc3)cc2)cc1OC	TRPV1 ag 80.8
Cc1ccccc1NC(=O)Cn1nnc(C(=O)NCCc2ccccc2)c1N	none (no result: TRPV1 ag, TRPV1 potentiator)
CC(C)c1ccc(CNNC(=O)c2ccccc2)cc1	TRPV1 ag 83.3
CCc1ccccc1NC(=O)Nc1ccc2c(c1)N(CC)C(=O)c1ccccc1S2	none (no result: TRPV1 ag, TRPV1 potentiator)
